Source: PubChem (National Center for Advancing Translational Sciences (NCATS))
CHX counter: Cycloheximide Counterscreen for Small Molecule Inhibitors of Shiga Toxin; cell reporter, cycloheximide protein synthesis inhibition counterscreen; max response, %; hit rate 12% among 300,000; AID 2314, 2010; in the data active = max response mostly above about 13%, no sharp cut-off; inactive = mostly below about 14%; note: read at 38.3 µM for the half of the compounds with a filed dose; 0% is about no effect
Lassa entry inh: qHTS for Inhibitors of binding or entry into cells for Lassa Virus; Lassa virus pseudotype entry inhibition, cell reporter; Potency, µM (top dose mostly 37.9 µM), inactives show top-dose activity change, negative = inhibition, usual class: inhibitors; hit rate 1.2% among 300,000; AID 540256, 2011; calls by dose curve; tested in HEK293 cells; note: potency is the fitted concentration of half-maximal effect; % is set by controls: 0 for no effect and ±100 for the full control effect; nearly all actives have a fitted effect of over 50% in size
FMDV inh: High Throughput Screening for Foot and Mouth Disease Virus Antivirals; FMDV antiviral cell-based qHTS; Potency, µM (top dose mostly 57.9 µM), without a hit: at the top dose activity change, negative = inhibition, hits mostly inhibitors; hit rate 1.2% among 410,000; AID 1159524, 2015; calls by dose curve; tested in HEK293T cells; note: read-out not given here; potency is the fitted concentration of half-maximal effect; % is set by controls: 0 for no effect and ±100 for the full control effect; nearly all actives have a fitted effect of over 45% in size
HCV inh: qHTS Assay for Inhibitors of Hepatitis C Virus (HCV); Huh7.5.1 HCVcc-Cre infection, luciferase reporter, 44 h; Potency, µM (highest dose often 41.8 µM), inactives show at the highest dose activity change, negative = inhibition, actives largely listed as inhibitors; hit rate 3.4% among 340,000; AID 651820, 2012; active = well fitted inhibition curve with a large enough effect; inconclusive = small, poorly fitted or top-dose-only effect, or another doubt; inactive = no such curve, though single readings can be large or run the other way; note: potency is the fitted concentration of half-maximal effect; % is set by controls: 0 for no effect and ±100 for the full control effect
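After 44 h co-culture of compound, cells and HCVcc-Cre (~0.5 moi), substrate is added for 15 min at room temperature and luciferase measured over 15 sec. Cells were seeded at 1,000/well and pre-cultured 4 h.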
Shiga inhibitor: A qHTS for Small Molecule Inhibitors of Shiga Toxin. Vero cells, Shiga toxin protein synthesis inhibition reporter. inhibition, % at 38.7 µM. hit rate 9.2% among 290,000; in the data active = inhibition mostly above about 28%, no sharp cut-off; inactive = mostly below about 43%; note: 0% is about no effect
Marburg entry inh: qHTS for inhibitors of binding or entry into cells for Marburg Virus; Potency, µM (doses to about 37.8 µM), without a hit: top-dose activity change, negative = inhibition, usual class: inhibitors; hit rate 1.8% among 300,000; Marburg virus pseudotyped entry inhibition, cell reporter; AID 540276, 2011; calls by dose curve; tested in HEK293 cells; note: potency is the fitted concentration of half-maximal effect; % is set by controls: 0 for no effect and ±100 for the full control effect
The depositor's hits bear a star; ? = inconclusive; / = no result shown; [ ] = dose if it differs, or a comment. Shown are actives, neighbours in structure and some others; about 13% of the full set was active somewhere.

SMILES | CHX counter | Lassa entry inh | FMDV inh | HCV inh | Shiga inhibitor | Marburg entry inh
CCOc1ccc(S(=O)(=O)NCc2cccnc2)cc1C | 1 | 5%[46.1 µM] | 12% | 5% | 2 | 7%[46.1 µM]
Cc1ccc(CN2CCc3c(OCC(=O)Nc4cccc(C)c4C)cccc3C2=O)cc1 | 1 | -19% | / | -3% | -5 | -31%
Cc1ccc(NCC(=O)Nc2ccc(Br)cc2)cc1C | 18* | / | 56% | -2% | 27 | /
Cc1sc2nc(CN3CCCCC3)nc(Cl)c2c1C | 15* | ? | ? | ? | 14 | -34%
C/C(N)=C(/C#N)C(=O)CSc1nnc(-c2ccccc2Br)o1 | 54* | ? | -18% | -2% | 126* | 6.3µM*
Cc1ccc(C(=O)Nc2cccc3cccnc23)cc1Cl | / | 25%[46.1 µM] | 58% | / | / | ?
O=C(Nc1ccc(S(=O)(=O)NC2=NCCCCC2)cc1)c1ccc([N+](=O)[O-])s1 | / | ? | -1% | ? | / | ?
Cc1nnc2c(NCCC(C)C)nc3ccccc3n12 | -3 | 16% | 12% | 28% | 2 | 24%
O=C(NC1CCCN(Cc2ccc(Cl)cc2)C1)C1CCC1 (stereo not drawn) | -2 | 13%[46.1 µM] | -2% | 7% | 18 | 5%[46.1 µM]
CC1Sc2ccc(S(=O)(=O)CCC(=O)N3CCN(c4ccccc4)CC3)cc2NC1=O (stereo not drawn) | -3 | ? | ? | ? | -14 | -8%[46.1 µM]
CCOC(=O)[C@@H]1[C@H]2COc3ccccc3[C@@H]2N2C(=O)N(c3ccc(Br)cc3)C(=O)[C@@]12C | / | / | 13% | / | / | /
Cc1ccc(N2C(=O)Nc3ccccc3S2(=O)=O)cc1Cl | 14 | -27% | -3% | 4% | -9 | ?
O=C(NCc1nc2ccccc2[nH]1)c1cccc(Cl)c1 | / | -3%[46.1 µM] | 0% | / | / | 23%[46.1 µM]
Cc1cc(C)c2nc3s/c(=C/c4ccc5c(c4)n(C)c(=O)n5C)c(=O)n3c2c1 | 0 | / | / | ? | 14 | 0%
O=C(/C=C/Nc1cccc(F)c1)c1ccco1 | 35* | ? | 6% | -1% | 76* | ?
Cc1ccn2cc(CCNS(=O)(=O)c3ccc4ccccc4c3)nc2c1 | / | 0% | 23% | 26% | / | 22%
Cc1cccc(NC(=O)Nc2ccccc2)n1 | 23* | 4%[46.1 µM] | 28% | -8% | 43* | ?
Cc1ccc(C(=O)Nc2ccc(S(=O)(=O)Nc3cnc4ccccc4n3)cc2)cc1 | 20* | 17%[46.1 µM] | 51% | 18% | 72 | ?
OC(c1ccccc1)(c1ccccc1)C1CN2CCC1CC2 (stereo not drawn) | -4 | -15% | -14% | ? | 5 | ?
O=C(O)c1ccc(N/N=C/C(Br)=C/c2ccccc2)cc1 | 25* | / | ? | 12% | 11 | /
CN1CCN(CCCNC(=O)c2ccc3c(c2)N(Cc2ccc(F)cc2)CCS3)CC1 | -9 | / | -8% | ? | -21 | /
O=C(N[C@H]1CCCCNC1=O)c1cc(COc2ccc(F)cc2F)on1 | 19* | / | 21% | 3% | 9 | /
O=C(CCNc1ccc(F)c(Cl)c1)c1ccco1 | 10 | -14% | / | ? | 7 | 2%
COc1ccc(-c2nnc(SCC(=O)/C(C#N)=C(\C)N)o2)cc1 | 38* | ? | -32% | ? | 107* | ?
OC(c1ccccc1)(c1ccc(Cl)cc1)C1CN2CCC1CC2 (stereo not drawn) | -1 | 13µM* | 0% | 2.8µM* | -5 | ?
SMILES | CHX counter | Lassa entry inh | FMDV inh | HCV inh | Shiga inhibitor | Marburg entry inh
Cc1ccc(C(=O)Nc2cccc3cccnc23)cc1C | 29* | ? | 58% | -5% | / | -1%
O=C(NC1CCCCC1)C1CCC(=O)N(C2CC2)C1 (stereo not drawn) | -3 | / | 4% | 9% | -33 | /
Cc1ccc(CN2CCc3c(OCc4ccc(F)cc4)cccc3C2=O)cc1 | -1 | 7.1µM* | ? | ? | 9 | ?
CCOc1ccc(-n2c(=O)c3c(C)c(C)sc3n(CC(=O)N(CC)Cc3ccccc3)c2=O)cc1 | / | ? | -21% | / | / | -14%[46.1 µM]
CC1=NN(/C(=N\c2nnc(C)s2)Nc2ccc(C(C)(C)C)cc2)[C@H](c2ccc(C)cc2)S1 | 10 | -18% | -17% | -5% | 27* | 8.2µM*
O=C(N/N=C\c1ccncc1)c1ccc(Cl)s1 | 15 | 4%[46.1 µM] | 48% | -15% | 25 | -15%[46.1 µM]
